# Reference: PubChem BioAssay (NCI)
# “And” between values parts separate entries of the source, which are not always exact repeats. Equal values may be shown once. About 83,000 compounds went through this panel and 20% of them were active in at least one assay; those are over-represented in the sample as a whole.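 Treatment: one concentration, 48 hours, 96-well format. Scoring: percent growth, with anything below 10 considered active.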 Unmarked numbers belong to inactive results. The source made the active and inactive calls.
# Columns and labels:
# Experiment in all cases: NCI-60 one-dose screen, 48 h (100 = growth as untreated, 0 = no growth, -100 = all killed)
# Conditions in all cases: 10 µM unless noted
# NCI-H23 lung = system: NCI-H23 lung
# NCI-H226 lung = system: NCI-H226 lung
# NCI-H322M lung = system: NCI-H322M lung
# HOP-62 NSCLC = system: HOP-62 NSCLC
# NCI-H460 lung = system: NCI-H460 lung
# HOP-92 NSCLC = system: HOP-92 NSCLC
# NCI-H522 lung = system: NCI-H522 lung
# A549/ATCC NSCLC = system: A549/ATCC NSCLC
# 786-0 renal = system: 786-0 renal
# COLO 205 colon = system: COLO 205 colon
# DU-145 prostate = system: DU-145 prostate
# K-562 leukemia = system: K-562 leukemia
# MALME-3M melanoma = system: MALME-3M melanoma
# MDA-MB-231 breast = system: MDA-MB-231 breast
# RXF 393 renal = system: RXF 393 renal
# SF-268 CNS = system: SF-268 CNS
# SF-295 CNS = system: SF-295 CNS
# SF-539 CNS = system: SF-539 CNS
# UACC-257 melanoma = system: UACC-257 melanoma
# M14 melanoma = system: M14 melanoma
Compound,growth (NCI-H23 lung),growth (NCI-H226 lung),growth (NCI-H322M lung),growth (HOP-62 NSCLC),growth (NCI-H460 lung),growth (HOP-92 NSCLC),growth (NCI-H522 lung),growth (A549/ATCC NSCLC),growth (786-0 renal),growth (COLO 205 colon),growth (DU-145 prostate),growth (K-562 leukemia),growth (MALME-3M melanoma),growth (MDA-MB-231 breast),growth (RXF 393 renal),growth (SF-268 CNS),growth (SF-295 CNS),growth (SF-539 CNS),growth (UACC-257 melanoma),growth (M14 melanoma)
C/C(=C(\c1ccc(OCCN2CCOCC2)cc1)c1ccc(OC(=O)C2CCCCC2)cc1)c1ccc(Cl)cc1,88.9%,103%,91.9%,99.4%,97.5%,71%,62.8%,92.9%,80.6%,103%,103%,66.1%,104%,98.8%,94.9%,95.8%,106%,105%,99%,87.4%
C#CCOc1cccc(Nc2ncc3ncn(C4CCN(C(=O)CCl)C4)c3n2)c1 (stereo not given),45.2% [6.25 µM],23.3% [6.25 µM],78.6% [6.25 µM],78.3% [6.25 µM],72.1% [6.25 µM],73% [6.25 µM],-77.4% [6.25 µM] (active),78.5% [6.25 µM],-4.37% [6.25 µM] (active),-84% [6.25 µM] (active),84% [6.25 µM],5.61% [6.25 µM] (active),14.3% [6.25 µM],2.24% [6.25 µM] (active),-51.9% [6.25 µM] (active),40.2% [6.25 µM],89% [6.25 µM],68.7% [6.25 µM],72.6% [6.25 µM],24% [6.25 µM]
CCC(=O)Oc1cc(Cl)c(Cl)cc1Cl,102%,97.7%,104%,105%,104%,100%,99.8%,101%,98.2%,113%,103%,101%,108%,114%,113%,97.9%,96%,97.1%,95.8%,99.5%
C#Cc1cc(C(=O)Nc2ccc(CN3CCN(C)CC3)c(C(F)(F)F)c2)ccc1C,88.2%,83.6%,88.5%,88.5%,71.6%,58.5%,96.1%,70.8%,52.2%,56.3%,85.8%,7.97% (active),23.6%,59.2%,76.3%,82.5%,77%,44%,-32.9% (active),-70.4% (active)
COc1ccccc1/C=C1\COc2ccc(O)cc2C1=O,101%,102%,104%,101%,93.3%,103%,24.6%,84.6%,97.2%,87.6%,96.4%,6.88% (active),79.9%,121%,92.1%,83.9%,104%,92.5%,95.2%,77.8%
Cc1cc(N2CCN(CC(=O)Nc3ccc4c(ccn4Cc4ccccc4)c3)CC2)nc(N2CCCCCC2)n1,53.2%,57.4%,77.9%,59.8%,40%,0.991% (active),62.4%,46.3%,79.4%,30.6%,71.5%,14.8%,18.2%,28.2%,28.7%,72.9%,44.4%,69.4%,42.8%,-7.84% (active)
CN1CCN(C(=O)OCc2nc3c(N4CCOCC4)nc(Cl)nc3n2C)CC1,-1.07% (active),-60.8% (active),53.7%,47.3%,6.7% (active),-32% (active),-38.8% (active),25.1%,-95.5% (active),-30.8% (active),1.69% (active),-11% (active),-65.3% (active),-77.5% (active),-94.9% (active),1.11% (active),73.4%,-99% (active),-64.7% (active),-77.4% (active)
COc1cc(Nc2nc3ccccc3cc2C(=O)Nc2ccc(F)c(F)c2)cc(OC)c1OC,9.57% (active),22.1%,53%,46%,9.51% (active),1.01% (active),20.4%,22.7%,34.5%,9.14% (active),30%,16.8%,51.5%,30.5%,68.3%,40.4%,14.2%,37.9%,52.3%,24.4%
COc1cc(Cl)cc(-c2nn(C(=O)NS(=O)(=O)c3ccc(Cl)cc3)cc2-c2ccncc2)c1,89.1%,70.7%,96.5%,59.4%,111%,26.6%,74.3%,65.1%,67.9%,72.1%,83.8%,82.2%,78.1%,56.8%,71.2%,67.5%,90.6%,39.6%,113%,72.7%
Fc1ccc(NC(c2ccc(F)cc2)C2CCN(CCCCc3ccccc3)CC2)cc1 (stereo not given),43.7%,74.4%,60.9%,71.4%,1.45% (active),29.1%,53.6%,52.3%,35.8%,-56.5% (active),19.3%,-29.1% (active),32.6%,6.83% (active),10.9%,44.2%,34.6%,40.5%,60.7%,24.7%
CN(C)CC1(C)Cc2ccsc2C1O (stereo not given),106% and 109%,105%,119%,105% and 108%,112% and 108%,101% and 108%,94.5% and 94.3%,112% and 110%,97.2% and 94.9%,106% and 105%,116% and 97.1%,104% and 92.8%,98.8%,113% and 111%,108% and 109%,113% and 102%,121% and 115%,93.4% and 105%,108% and 110%,111% and 108%
C/C=C(\C)C(=O)N[C@H]1CC[C@]2(C)C3CC[C@@]4(C)C(CC[C@@H]4C(C)N(C)C)C3CCC2[C@H]1OC(C)=O (stereo not given in full),-8.02% (active),-2.69% (active),-48.5% (active),-60% (active),-86.4% (active),-49.4% (active),6.83% (active),-17.8% (active),-88.8% (active),-90.7% (active),4.99% (active),18%,-68.6% (active),-32.3% (active),-61.5% (active),-84.6% (active),-66.9% (active),-95.7% (active),-51.3% (active),-64.1% (active)
CN(C)C1CCN(C(=O)c2ccc(NC(=O)Nc3ccc(-c4nc(N5CCOCC5)c5cccn5n4)cc3)cc2)CC1,15.5%,-7.75% (active),-9.27% (active),-12.9% (active),6.48% (active),-31.2% (active),14.6%,3.9% (active),-18.6% (active),-3.31% (active),0.561% (active),18.9%,-32.6% (active),0.146% (active),-30.4% (active),2.29% (active),-37.1% (active),-39.6% (active),-18.3% (active),-0.109% (active)
CCN(CC)CCCN1C(=O)c2c(c(C)c3c(oc4cc(OC)ccc43)c2C)C1=O,105%,-5.51% (active),94.2%,109%,92.6%,87.3%,104%,92.5%,-79% (active),86.1%,112%,-31.5% (active),85.3%,96%,73%,101%,100%,95.5%,114%,108%
